Measurements taken from PubChem BioAssay (NCI).
Compounds without any hit were thinned out: in the full panel of roughly 83,000, 20% have a hit.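 Negative percent growth values reflect cell death: -40 means 40% of the cells present at the start died, and -100 means all died.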 Unmarked numbers belong to inactive results. The source made the active and inactive calls. How the source made its calls: active means growth percent below 10; inactive means the rest.

Experiments:
Assay in all cases: NCI-60 one-dose screen, 48 h (100 = growth as untreated, 0 = no growth, -100 = all killed)
Settings in all cases: 10 µM unless noted
[1] = system: SK-MEL-2 melanoma
[2] = system: EKVX NSCLC
[3] = system: SN12C renal
[4] = system: UO-31 renal
[5] = system: TK-10 renal
[6] = system: ACHN renal
[7] = system: CAKI-1 renal
[8] = system: A498 renal
[9] = system: CCRF-CEM leukemia
[10] = system: MOLT-4 leukemia
[11] = system: SR leukemia
[12] = system: RPMI-8226 leukemia
[13] = system: OVCAR-8 ovarian
[14] = system: OVCAR-5 ovarian
[15] = system: OVCAR-4 ovarian
[16] = system: SK-OV-3 ovarian
[17] = system: IGROV1 ovarian
[18] = system: OVCAR-3 ovarian
[19] = system: HS 578T breast
[20] = system: NCI/ADR-RES ovarian

SMILES	growth [1]	growth [2]	growth [3]	growth [4]	growth [5]	growth [6]	growth [7]	growth [8]	growth [9]	growth [10]	growth [11]	growth [12]	growth [13]	growth [14]	growth [15]	growth [16]	growth [17]	growth [18]	growth [19]	growth [20]
O=C(/C=C/c1cccc(Cl)c1)c1cccc(OCCCCOc2cccc(C(=O)/C=C/c3cccc(Cl)c3)c2)c1	103%	106%	92.9%	72%	109%	100%	75.7%	96.9%	84.4%	89%	39.5%	-26.8% (active)	97.3%	109%	93.3%	113%	88.9%	91.9%	95.8%	99.7%
Oc1c(Cl)cc(Cl)c2ccc(Cn3cc(-c4cccc(C(F)(F)F)c4)nn3)nc12	93.8%	80.1%	84.6%	73.4%	99.7%	47.9%	31.1%	91.1%	6.72% (active)	3.08% (active)	-15.6% (active)	8.24% (active)	80%	94.5%	65.9%	107%	85.2%	15%	74.9%	104%
Cc1ccc(C)c(-n2c(-c3ccc(Br)cc3)csc2=NC(=O)c2ccccc2F)c1	101%	76.1%	85.8%	108%	116%	52.9%	76.1%	80.7%	43.4%	30.5%	-11.5% (active)	-11.2% (active)	65.3%	112%	40.6%	86.9%	213%	75.5%	101%	56.7%
O=C1/C(=C/c2ccccc2)CN(C(=O)c2cccnc2)C/C1=C\c1ccccc1	89.6%	30.2%	6.72% (active)	-54.5% (active)	20.7%	-15.7% (active)	5.87% (active)	65.3%	-15% (active)	0.998% (active)	4.69% (active)	-19.6% (active)	12.4%	10.8%	43.8%	40.2%	2.89% (active)	-16.2% (active)	21.4%	18.7%
COc1cc2c(/C=C3\C(=O)Nc4ccccc43)c(C(=O)O)[nH]c2cc1C	101%	89.2%	99.7%	55%	134%	90.5%	94.8%	136%	88.7%	84%	91.3%	87%	103%	59.1%	95.3%	129%	-10% (active)	108%	137%	84.1%
O=C(Nc1nc(C(=O)N2CCN(C(c3ccccc3)c3ccccc3)CC2)cs1)c1ccc(NC2CCCCC2)c([N+](=O)[O-])c1	104%	77.9%	85.6%	66.1%	100%	86.6%	78.4%	87.6%	95%	77.9%	90.2%	64.2%	80.4%	89.2%	68.9%	89.8%	79.6%	92.2%	90.2%	77%
CCOC(=O)C1=C(C)N=C2SC=C(c3ccccc3)N2[C@H]1c1cn[nH]c1-c1ccc(Cl)cc1	65.6%	72.3%	48.8%	-33% (active)	63.3%	41.1%	-15.1% (active)	68.8%	-19.8% (active)	-7.33% (active)	-31.2% (active)	-8.38% (active)	50.9%	108%	55.6%	62.5%	-24.4% (active)	22.5%	45.6%	69.4%
O=C1/C(=C/c2ccc(C(F)(F)F)cc2)COc2ccc(O)cc21	99.7%	96.3%	69.3%	44.8%	99.2%	91.3%	71.9%	109%	3.29% (active)	4.15% (active)	9.82% (active)	-23.2% (active)	76.4%	96.5%	82.7%	116%	82.5%	94.8%	95.8%	94.3%
O=C(CN1C(=O)NC2NC(=O)NC21)N/N=C/c1ccc(Cl)cc1Cl (stereo not given)	113%	101%	104%	84.3%	101%	105%	88.2%	112%	107%	105%	109%	104%	109%	105%	103%	102%	103%	104%	103%	104%
CC(C)c1ccc(NC(=O)Nc2ccc(NC(=O)c3ccccc3N)cc2)cc1	45.3%	48.2%	91.6%	20.5%	65.5%	29.6%	70.7%	49.6%	29%	19.2%	17.9%	-0.137% (active)	61.5%	60.5%	59.4%	46.8%	72.6%	49%	-3.9% (active)	89.5%
CC(O)c1ncc(/C=C2\SC(=S)N(Cc3ccccc3)C2=O)s1 (stereo not given)	91%	101%	110%	85.8%	33.7%	95.6%	93.4%	100%	98.6%	108%	82.4%	52.3%	102%	98.6%	85.1%	96.6%	100%	97.2%	109%	99.5%
COc1ccc(C2=Nc3c/c(=C\c4c(O)[nH]c5cc(Cl)ccc45)ccc3=N2)cc1	54.4%	80.7%	96.5%	58.6%	114%	76.9%	75.9%	68.5%	54.8%	83.9%	17%	62.8%	71.9%	77.5%	90.8%	46.4%	86.9%	27%	81.7%	56.4%
COc1cc(C(=O)/C=C/c2c(-c3cccs3)nc3ccccn23)cc(OC)c1OC	10.7%	4.84% (active)	4.93% (active)	10.7%	0.55% (active)	-23.4% (active)	-5.58% (active)	-21.8% (active)	12.3%	-0.559% (active)	13.8%	-9.49% (active)	9.84% (active)	18.4%	13.1%	3.6% (active)	13.1%	-36.5% (active)	-1.24% (active)	-15.6% (active)
Cc1[nH]c(C(=O)Nc2cccc(OC3CCNCC3)c2)c(Cl)c1Cl	88.4%	86.1%	70.3%	67.1%	123%	62.8%	70.3%	25.1%	55.3%	41.5%	13.6%	43.2%	94.2%	95.4%	98.6%	96.5%	60.6%	82.4%	56.6%	89.2%
O=C1NC(=O)c2c1c1c3ccccc3[nH]c1c1oc3cc(Br)ccc3c21	96.9%	69.9%	78.7%	36.9%	126%	55.2%	38.7%	26.5%	50.9%	40.4%	24.4%	63.1%	81.8%	98.9%	77.4%	93.8%	36.2%	89.9%	77.3%	77.3%
COc1cc(-c2nc(NC(C)=O)sc2-c2ccnc(NCCNS(=O)(=O)c3ccccc3)n2)ccc1Cl	-12.6% (active)	45.4%	48.2%	63.3%	39.5%	44%	57.9%	27.1%	13%	15.5%	13.1%	13.8%	37.6%	84.9%	61.6%	26.9%	51.6%	25.7%	27.3%	93.2%

SMILES	growth [1]	growth [2]	growth [3]	growth [4]	growth [5]	growth [6]	growth [7]	growth [8]	growth [9]	growth [10]	growth [11]	growth [12]	growth [13]	growth [14]	growth [15]	growth [16]	growth [17]	growth [18]	growth [19]	growth [20]
CN1CCN(CCOc2ccc(-c3cnc4c(-c5ccc(C(F)(F)F)cc5)cnn4c3)cc2)CC1	63.3%	60.1%	53.7%	38.1%	67.4%	58.8%	31%	69.5%	-13.7% (active)	-51.3% (active)	-8.03% (active)	1.38% (active)	27.2%	79.7%	57.2%	85.6%	38.8%	-3.51% (active)	56%	52.8%
COc1cccc(/C=C/C(=O)c2cc3c(N)c(C(=O)Nc4ccccc4C)sc3nc2C)c1	27.3%	91.7%	13.9%	38.5%	74.1%	56.1%	32.2%	75.7%	9.22% (active)	32.6%	10.8%	-20.8% (active)	-33.9% (active)	87.2%	70.9%	104%	19.4%	3.31% (active)	13.9%	10.1%
Cc1ccc(O)c(NC(=O)c2ccc(CNc3ccnc(C(F)(F)F)c3)cc2)c1	79.2%	60.5%	46.4%	32.6%	96.7%	39%	41.8%	80.7%	7.6% (active)	25.1%	36.4%	15.2%	69.6%	76.9%	53.1%	82%	51.4%	140%	85.4%	50.3%
COc1ccc(Cl)cc1Nc1nc(C(F)(F)F)ccc1C(=O)N/N=C/c1ccccc1Cl	-7.25% (active)	-0.149% (active)	0.596% (active)	2.9% (active)	15.6%	3.39% (active)	11.5%	28.1%	7.11% (active)	3.07% (active)	-15.1% (active)	-56.6% (active)	11.2%	22%	-18.3% (active)	11.7%	4.17% (active)	1.6% (active)	9.51% (active)	0.235% (active)
COc1ccc(Nc2ncccc2NC(=O)c2cn(Cc3cccc(Oc4ccccc4)c3)nn2)cc1OC	95.1%	68%	81.1%	54.4%	96.5%	93.9%	82%	69.6%	74.7%	48.1%	34.9%	73.2%	90.8%	111%	68.2%	93.5%	89.5%	73.3%	72.9%	77%
CCOC(=O)c1cn2ncnc(Oc3ccc(NC(=O)NC4CC4)c(F)c3)c2c1C	114%	96.3%	95.1%	70.6%	119%	93.5%	102%	54.2%	90.9%	104%	84.6%	84.6%	99.7%	103%	69.7%	111%	99.3%	113%	103%	99.3%
CCOC(=O)C/C(=N\Nc1cc(=O)[nH]c2ccc(Cl)cc12)C(=O)OCC	116%	105%	94.9%	83.7%	104%	99.3%	92.4%	108%	-51.5% (active)	-0.305% (active)	47%	57.2%	110%	98.9%	107%	123%	97.6%	110%	94.9%	95.8%
COc1ccc(C(C)=O)cc1S(N)(=O)=O	87.9%	106%	101%	90.7%	81.4%	102%	93.8%	101%	96.8%	86.4%	104%	98.9%	96.6%	102%	101%	115%	108%	108%	91.6%	98.1%
C[C@H]1[C@H](C)CC[C@]2(C(=O)O)CC[C@]3(C)C(=CC[C@@H]4[C@@]5(C)C[C@@H](Cc6cn([C@@H]7O[C@H](CO)[C@@H](O)[C@H](O)[C@H]7O)nn6)[C@H](O)C(C)(C)[C@@H]5CC[C@]43C)[C@H]12	99.9%	96.8%	97.1%	91.8%	89.2%	99.2%	97.2%	80.7%	99.3%	94.2%	105%	98.3%	97.8%	97.2%	91.7%	88.5%	107%	107%	103%	106%
CCCCCCCCn1ccc2cc(NC(=O)Cn3cc(CN4CCC(C)CC4)nn3)ccc21	50.3%	79%	33.5%	-87.7% (active)	80.7%	55.1%	11.3%	87.6%	-12% (active)	3.1% (active)	-0.808% (active)	-40.9% (active)	32.8%	76.7%	63%	79.1%	39.6%	14.7%	59.2%	63.1%
COc1ccc(NC(=O)c2sc3nc4c(cc3c2N)CCCC4)cc1	34.9%	44.3%	60.8%	48%	38.8%	49.3%	38.5%	5.75% (active)	9.46% (active)	21.5%	1.36% (active)	14.8%	25.5%	78.8%	57.3%	39.4%	53.8%	11.1%	43.4%	5.47% (active)
Cc1cccc(-n2c(C)nc3ccc(N4CCCNC4=O)cc3c2=O)c1	106%	99.5%	98%	88.7%	104%	111%	99.8%	90.1%	106%	110%	98%	104%	99.5%	112%	99.3%	114%	111%	107%	111%	103%
COc1cc2c(cc1O)[C@@]1(C)[C@H](c3ccccc3Br)OC(=O)N1CC2	89.8%	82%	87.6%	85.3%	91.9%	83.2%	92.5%	89.6%	83%	90.8%	86.6%	67.1%	88.2%	121%	76.6%	107%	111%	94.1%	97.9%	83.8%
O=C(O)c1cn(C2CC2)c2cc(N3CCN(C(=O)N/N=C/c4ccccc4)CC3)c(F)cc2c1=O	98.7%	101%	112%	74%	96.5%	101%	93.3%	109%	96.9%	85.4%	54.4%	104%	96.3%	110%	102%	95.8%	102%	102%	105%	97.4%
N#Cc1c(-c2ccccc2)cc(-c2ccccc2)n(CCCC(=O)NO)c1=O	34.1%	27.1%	25.8%	-24.8% (active)	34.3%	8.48% (active)	10.6%	-6.11% (active)	10.9%	14.1%	7.72% (active)	11.3%	12.5%	28.9%	29.6%	36.1%	25.4%	8.36% (active)	19.7%	-5.36% (active)
